± gives the standard deviation of the averaged measurements.
The compounds below were run on SUM149 (assay: percent difference in area under dose-response curve of relative cell number, RPMI vs HPLM; higher = drug relatively more effective in HPLM than RPMI (negative = less effective in HPLM)). Conditions: treatment time: 72 h; dose range: 10-point, 1 nM to 20 µM; media compared: RPMI vs HPLM.

Going from `Cc1cc(Nc2cc(N3CCN(C)CC3)nc(/C=C/c3ccccc3)n2)n[nH]1` to `S=C(NCc1ccc2c(c1)OCO2)N1CCN(c2ncnc3c2oc2ccccc23)CC1` [Amuvatinib], the “percent difference in area under dose-response curve” value (“percent difference in area” for short) rises from -2.84% to 1.06%.

Compared with `CNc1nc(-c2ccc3c(N)n[nH]c3c2)cc(N2C[C@@H](C(=O)NC3CCCCC3)CC[C@H]2C)n1`, `COc1ccc(-c2ccc3c(N4CCOCC4)nc(N4C[C@@H](C)O[C@@H](C)C4)nc3n2)cc1CO` is higher in “percent difference in area” value: -4.83% for the first, -2.21% for the second.

Compared with `COc1cc2nccc(Oc3ccc(NC(=O)C4(C(=O)Nc5ccc(F)cc5)CC4)cc3)c2cc1OC` [Cabozantinib_malate], `C#Cc1cccc(Nc2ncnc3cc(OCCOC)c(OCCOC)cc23)c1` [Erlotinib_HCl] is lower in “percent difference in area” value: 13.2% for the first, -0.149% for the second.

Going from `Oc1ccc(Nc2nc(-c3ccc(Cl)cc3)cs2)cc1` to `Nc1nc(Nc2ccc(S(N)(=O)=O)cc2)nn1C(=O)c1c(F)cccc1F`, the “percent difference in area” value falls from 6.02% to -1.01%.

Compared with `Cc1c(NC(=O)OC[C@@H]2COCCN2)cn2ncnc(Nc3ccc4c(cnn4Cc4cccc(F)c4)c3)c12`, `Cn1cc(-c2ccc3c(c2)CCN3C(=O)Cc2cccc(C(F)(F)F)c2)c2c(N)ncnc21` is higher in “percent difference in area” value: 3.34% for the first, 4.03% for the second.

Going from `CC(=O)O[C@H]1C(=O)[C@@]2(C)[C@H]([C@H](OC(=O)c3ccccc3)[C@]3(O)C[C@H](OC(=O)[C@H](O)[C@@H](NC(=O)c4ccccc4)c4ccccc4)C(C)=C1C3(C)C)[C@]1(OC(C)=O)CO[C@@H]1C[C@@H]2O` [Paclitaxel] to `CN(C)CCOc1ccc(/C(=C(/CCCl)c2ccccc2)c2ccccc2)cc1` [Toremifene_Citrate], the “percent difference in area” value rises from -45.1% to 2.31%.

Going from `O=c1[nH]c(=O)n([C@H]2C[C@H](O)[C@@H](CO)O2)cc1F` [Floxuridine] to `O=c1[nH]cc(F)c(=O)[nH]1` [Adrucil], the “percent difference in area” value falls from 14.1% to 1.58%.

Compared with `c1ccc(Cn2nnc3c(Sc4nc5ccccc5o4)ncnc32)cc1`, `O=C(CCCCCCCn1cc(-c2cccnc2)nn1)Nc1ccccc1-c1ccccc1` is lower in “percent difference in area” value: 0.823% for the first, 0.587% for the second.

First: O=C1[C@H](CC[C@H](O)c2ccc(F)cc2)[C@@H](c2ccc(O)cc2)N1c1ccc(F)cc1 [Ezetimibe]
Second: C[C@H](NC(=O)Cc1cc(F)cc(F)c1)C(=O)N[C@@H]1C(=O)N(C)c2ccccc2-c2ccccc21
The “percent difference in area” value of the first is lower: -5.77% for the first, 8.45% for the second.

Compared with `O=C(O)C(=O)O.[NH-][C@@H]1CCCC[C@H]1[NH-].[Pt+2]` [Oxaliplatin], `COc1cc2c(cc1O)CC[C@@H]1[C@@H]2CC[C@]2(C)[C@@H](O)CC[C@@H]12` [2Methoxyestradiol] is lower in “percent difference in area” value: -2.44% for the first, -12% for the second.

Compared with `CN(Cc1cnc2nc(N)nc(N)c2n1)c1ccc(C(=O)N[C@@H](CCC(=O)O)C(=O)O)cc1` [Abitrexate], `Cc1ccc(C(=O)N(CCCN)[C@@H](c2oc3cc(Cl)ccc3c(=O)c2Cc2ccccc2)C(C)C)cc1` is lower in “percent difference in area” value: -8.44% for the first, -42.1% for the second.

First: Cc1cc(/C=C/c2ccc3cc(N(C)C)ccc3[n+]2C)c(C)n1-c1ccccc1 [Pyrvinium_pamoate]
Second: CC(C)c1onc(-c2c(Cl)cccc2Cl)c1COc1ccc(/C=C/c2cccc(C(=O)O)c2)c(Cl)c1
The “percent difference in area” value of the first is lower: -34.5% for the first, 7.59% for the second.

Compared with `O=C(Cc1ccc(-c2ccc(OCCN3CCOCC3)cc2)cn1)NCc1ccccc1`, `c1ccc(Cn2c(-c3ccc(OC[C@H](C4CCNCC4)n4c(-c5ccccc5)nc5ccccc54)cc3)nc3ccccc32)cc1` [Deltarasin] is higher in “percent difference in area” value: -13.1% for the first, -7.63% for the second.

Going from `COc1cc(/C=C/C(=O)N2CCC=CC2=O)cc(OC)c1OC` [Piperlongumine] to `C=CS(=O)(=O)NC1CCN(C(=O)CNc2cc(I)c(Cl)cc2OC)CC1` [KRas_G12C_inhibitor_9], the “percent difference in area” value rises from -18.1% to -1.74%.

First: O=C1c2c(O)ccc(O)c2C(=O)c2c(NCCNCCO)ccc(NCCNCCO)c21 [Mitoxantrone_HCl]
Second: Cc1cc(N2CCOCC2)cc2[nH]c(-c3c(NC[C@@H](O)c4cccc(Cl)c4)cc[nH]c3=O)nc12
The “percent difference in area” value of the first is lower: -32.7% for the first, -6.07% for the second.

Compared with `O=C(CCCCCCC(=O)Nc1ccccc1)NO` [Vorinostat], `O=C(c1cc(Cc2n[nH]c(=O)c3ccccc23)ccc1F)N1CCN(C(=O)C2CC2)CC1` [Olaparib] is lower in “percent difference in area” value: 4.7% for the first, -24.4 ± 6.6% for the second.

Going from `CN(C)/N=N/c1[nH]cnc1C(N)=O` [Dacarbazine] to `O=C(O[C@@H]1Cc2c(O)cc(O)cc2O[C@@H]1c1cc(O)c(O)c(O)c1)c1cc(O)c(O)c(O)c1` [_Epigallocatechin_gallate], the “percent difference in area” value rises from -9.4% to 3.46%.

Source: the supplement of paper PMC11383364
